In the library only some 1.8% were active in any assay of this set; here they are far more common.
Phagocytosis inh – inhibitors of macrophage phagocytosis, primary screen, imaging, J774A.1 cells, IgG beads; J774A.1 macrophage IgG-bead phagocytosis; inhibition, % at 5 µM; 110,000 compounds, 0.07% hits; AID 1029, 2008;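 active means inhibition above the mean of the plate negative controls plus 5 SD, cut at about 13% in these data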;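 further: phagocytic index as fraction of beads internalized from green versus red external bead signal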
SDO1 yeast rescue – growth rescue of sdo1-depleted yeast, primary screen, S. cerevisiae, bone marrow failure model | 140,000 compounds, 0.21% hits | S. cerevisiae sdo1-depleted JHY4D growth rescue, OD600 30 h; active compounds read high; pdr5 snq2 efflux-pump mutant strain | z-score at 10 µM;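 active means z-score above 3 at both the 24 hr and the 30 hr optical density reads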
Measles CPE – compounds protecting cells from measles virus cytopathic effect, primary screen, measles RdRp inhibitor project, single point, MLSMR library, absorbance. Measles virus-infected cells, CPE protection. protection (pct of control), % at 4 µM. 140,000 compounds, 1.5% hits; in the data active means protection mostly above about 24%, no sharp cut-off; inactive means mostly below about 26%
Large screens that a line does not name were inactive.

O=C(NCc1ccc2c(c1)OCO2)c1cc2ccccc2o1	none
CCOC(=O)CCc1c(C)nc(SCC(=O)O)c(C#N)c1C	Measles CPE 32.2
C=CCN(CC=C)C(=O)Cn1cnc([N+](=O)[O-])n1	none
Cc1ccccc1NC(=O)CSc1nnc(-c2ccccc2)n1-c1ccccc1	none (no result: Phagocytosis inh)
Cc1cccc(N=C2Sc3nc4c(C)c(C)ccc4cc3CN2CCN2CCOCC2)c1	Measles CPE 31
O=C(CN1CCCCC1)Nc1ccc(F)c(Cl)c1	Measles CPE 56.0
Cc1ccc(-n2nc3c(Cl)nnc(C)c3c2C)cc1	none
COCCNC(=O)c1ccc(N(C)S(=O)(=O)c2ccc(OC)c(OC)c2)cc1	Measles CPE 67.8 (no result: Phagocytosis inh)
O=C(NC(=S)Nc1ccc(S(=O)(=O)N2CCCCC2)cc1)c1cccs1	none
CCOCCCn1cnc2c(c1=O)c1nc3ccccc3nc1n2-c1ccc(C)cc1	none
CCCC(=O)N1CCN(c2ccc(NC(=O)c3cc4ccccc4o3)cc2)CC1	Measles CPE 60.3
O=C(CN1CCCCCC1)Nc1ccc(F)c(F)c1	none (no result: Phagocytosis inh)
CCOC(=O)c1sc(NC(=O)CSc2nncs2)c(C(=O)OCC)c1C	none
COc1ccc(/C=C/C(=O)NC(=S)Nc2cc3oc4ccccc4c3cc2OC)cc1	none
CCOC(=O)c1sc(NC(=O)c2ccc(S(=O)(=O)N3CCOCC3)cc2)cc1C	none
Nc1n[nH]c(N)c1N=Nc1ccc(Cl)cc1Cl	none
Cc1cc(N2C(=O)C(O)=C(C(=O)c3cccs3)C2c2cccc(O)c2)no1 (configuration not stated)	none (no result: Phagocytosis inh)
CCOC(=O)c1c(NC(=O)CN2C(=O)NC3(CCCCCC3)C2=O)sc(C)c1-c1ccc(C)cc1	none
CC(=O)c1ccc(NC(=O)CN2CCN(c3ncccn3)CC2)cc1	Measles CPE 77.6
O=C(NCc1cccnc1)C1c2ccccc2C(=O)N1Cc1ccco1 (configuration not stated)	none
Cc1cc(C(=O)N/N=C/C=C/c2ccc3c(c2)OCO3)n[nH]1	Measles CPE 24.7 (no result: Phagocytosis inh)
CCOC(=O)N1CCC(NC(=O)c2cc(C(=O)NCc3cccc(Cl)c3)ccc2CO)CC1	Measles CPE 39
CCc1ccc(NC(=O)COC(=O)CCc2nc3cc(S(=O)(=O)N(CC)CC)ccc3n2C)cc1	none
COc1cc(C(=O)NCC(c2ccco2)N(C)C)cc(OC)c1OC (configuration not stated)	none
O=S(=O)(Nc1cccnc1Cl)c1ccc2c(c1)OCCO2	Measles CPE 33.3 (no result: Phagocytosis inh)
CCN(CC)S(=O)(=O)c1ccc(Cl)c(C(=O)Nc2nncs2)c1	none
Cc1cc(NC(=O)c2ccc3nc(C)sc3c2)no1	Measles CPE 59.6
COc1cc(C)c(C(C)C)cc1S(=O)(=O)N1CCN(C)CC1	none
O=C(NNc1ccc([N+](=O)[O-])cc1)C1CC2CCCC(C1)C2=O (configuration not stated)	none (no result: Phagocytosis inh)
Cc1cc(NC(=O)CN2C(=O)CC(c3ccco3)Sc3ccccc32)no1 (configuration not stated)	Measles CPE 42.0 (no result: Phagocytosis inh)
COc1ccc(C2=C(SC)CC2=NC(C)(C)C)cc1	none
O=C(c1nc2ncccn2n1)N1CCN(c2ccccc2)CC1	Measles CPE 42.6
Cc1cccc(NC(=O)C2CC(=O)N/C(=N/N=C/c3ccco3)S2)c1 (configuration not stated)	Measles CPE 30
Cc1ccc(S(=O)(=O)N2CCCC2C(=O)OCc2ccco2)cc1 (configuration not stated)	none
CCN(CC)S(=O)(=O)c1ccc(N2CCOCC2)c(NC(=O)CCC2CCCCC2)c1	none
Cc1cc(C)c2c(N)c3cccc(C)c3nc2n1	none (no result: Phagocytosis inh)
CC(=O)Oc1ccc(N(C(C)=O)S(=O)(=O)c2cccs2)c2ccccc12	none
O=C(COC(=O)c1cc([N+](=O)[O-])ccc1NCc1ccccc1)NC1CCCc2ccccc21 (configuration not stated)	none (no result: Phagocytosis inh)
N/C(=N\OC(=O)COc1ccccc1)c1ccc(Cl)cc1	none
CC1CC(C)CN(C(=O)c2cccc(S(=O)(=O)Nc3cc(C(F)(F)F)ccc3Cl)c2)C1 (configuration not stated)	none
CCN(CC)c1ccc(/C=C2/C(=O)N(c3ccc([N+](=O)[O-])cc3)N=C2N2CCOCC2)cc1	none
COc1ccc(S(=O)(=O)NCCSCc2ccccc2C)cc1Br	none
COc1ccc(C2C=C(C34CC5CC(CC(C5)C3)C4)NC(=S)N2)cc1OC (configuration not stated)	none
CC1(C)NC(=O)N(CC(O)COc2ccc(N3C(=O)c4ccccc4C3=O)cc2)C1=O (configuration not stated)	Measles CPE 46.8
O=C(Nc1cccc2cccnc12)C1CCCC1	Measles CPE 29
COc1cccc(NCc2ccc([N+](=O)[O-])s2)c1	Measles CPE 48.3
Cc1cc(N/C=C2\CCCCC2=O)no1	none (no result: Phagocytosis inh)
